Results as given in PubChem BioAssay.
Values joined by “and” are separate entries in the source; they are usually repeats but may differ in a detail not shown here. Identical values can stand only once.

Assay: compound effects on lung adenocarcinoma cell viability – A549, calcein-AM fluorescence, 48 h, basal, profiling panel (AID 1162); note: test concentration not given here
Conditions: higher = more signal

Structure (SMILES)	z-score
CC(=O)OC[C@H]1O[C@H](C#CC(C)(C)C)C=C[C@@H]1OC(C)=O	-0.327
COc1ccc(O[C@H]2C=C[C@@H](c3ccccc3)O[C@@H]2COC(=O)CCC(C)=NO[C@H](C)c2cn([C@H](CO)Cc3ccccc3)nn2)cc1	-0.748 and -0.352
CCCC[C@@H]1CN2[C@H](c3ccc(Br)cc3)[C@@H](C)CC[C@H]2C(=O)O1	1.03 and 0.449
CC(CO)N1C(=O)[C@@H]2C3C(=O)OCCC=C[C@H]3OC23C=CCN(C(C)(C)C)C(=O)[C@@H]13 (some centres undefined)	-0.418 and -0.461
C=CCN(C(=O)C1N(CCOCCO)C(=O)C2C(C(=O)O)C3C=CC21O3)C(C)(C)C (centres undefined)	-0.186 and -0.328
C[C@@H](ON=C1[C@H]2CCn3c(=O)n(-c4ccccc4)c(=O)n3[C@H]2[C@H](O)[C@@H]2O[C@H]12)c1cn([C@H](CO)Cc2ccccc2)nn1	0.158
CO[C@H]1COC(=O)CC=C[C@H](C)[C@H](OC)COC(=O)[C@@H](C)COC(=O)CC=C[C@@H]1C	-0.26 and 0.27
COC(=O)[C@H](C)NC(=O)CCC1CC(OC(=O)NCCc2ccc(F)cc2)CC2(CCCC(COC(=O)NCCCN3CCCC3=O)O2)O1 (some centres undefined)	-0.48
CCOC(=O)[C@@H]1CC2O[C@]23C[C@@H]1C(=O)N1CCC[C@@H]1[C@H]3O[Si](C)(C)C(C)(C)C (some centres undefined)	-0.889 and -0.825
C[C@@H]1CC[C@H]2C(=O)O[C@H](CN=[N+]=[N-])CN2[C@H]1c1ccc(Br)cc1	-2.47 and 0.677
O=c1n(-c2ccccc2)c(=O)n2n1CC[C@@H]1C(=NOC[C@@H](O)COCc3ccco3)[C@H]3O[C@H]3[C@@H](O)[C@@H]12	-1.18 and 0.202
C=C(C)C(=O)OC[C@@H]1CN2[C@@H](CC[C@@H](C)[C@@H]2c2ccc(Br)cc2)C(=O)O1	0.254
CCCNC(=O)OC[C@H]1O[C@H](CCON=C(C)CCC(=O)OC[C@H]2O[C@H](C#Cc3ccccc3)C=C[C@@H]2Oc2ccc(C)cc2)C=C[C@@H]1Oc1ccc(OC)cc1	-0.284
C=C[C@@H](OC)[C@H](O)c1ccc(O)c(F)c1	0.29 and -0.115
COCn1c2ccccc2c2nnc(C(C)=O)nc21	-0.337 and -0.197
CC[C@@H]1C(Sc2ccccc2)C(C(=O)O)[C@H](c2ccc(C)cc2)N1S(=O)(=O)c1ccc(C)cc1 (some centres undefined)	0.0996 and 0.624
C=CCN(C(=O)C(c1cccs1)N(C(=O)/C=C\C(=O)O)c1c(Cl)cccc1CO)c1ccc(OC)cc1 (centres undefined)	1.15 and 1.21

Structure (SMILES)	z-score
CO[C@@H]1COC(=O)[C@H](Cc2ccccc2)NC(=O)CC=C[C@@H](C)[C@H](OC)COC(=O)[C@@H](C)NC(=O)CC=C[C@H]1C	-0.0911 and -0.304
CCOC(=O)[C@@H]1CC=C2CC1C(=O)N1CCC[C@@H]1[C@H]2O[Si](C)(C)C(C)(C)C (some centres undefined)	-0.366 and -0.566
C[C@@H](c1ccccc1)N1C(=O)[C@H]2[C@H]3[C@H](O)[C@H](O)CC(=O)[C@@H]3CC[C@H]2C1=O	0.0128
C[C@@H]1CC[C@H]2C(=O)NC[C@@H](O)CN2[C@H]1c1ccc(Br)cc1	-0.179 and 0.44
CC(C)[Si]1(C(C)C)OCc2cc(CCCc3cc4c(c(CCc5ccccc5)n3)[Si](C(C)C)(C(C)C)OC4)nc(CCc3ccccc3)c21	0.148 and -0.222
Cc1cc2c(nc1C)CCCN2CC(C)ON=C[C@@H](C)[C@H](OCc1ccccc1)C(C)C (some centres undefined)	-0.351
C=CCN(C(=O)C(c1cccs1)N(C(=O)/C=C\C(=O)O)c1ccc(CCO)cc1)C(C)(C)C (centres undefined)	-0.392 and -0.51
C=C[C@@H](OC)[C@H](O)c1ccc(OCCO)cc1	0.143 and 0.72
C=CCN(C(=O)C(c1cccs1)N(CCOCCO)C(=O)/C=C\C(=O)O)c1ccc(OC)cc1 (centres undefined)	0.995 and 1.98
C=C[C@@H](C)[C@H](O)c1ccc(O)c2ccccc12	-0.529 and -0.709
C[C@@H]1CN2[C@@H](CC[C@@H](C)[C@@H]2c2ccc(Br)cc2)C(=O)O1	-0.133 and 0.551
C=CCN(C(=O)C1N(c2ccc(CCO)cc2)C(=O)C2C(C(=O)O)C3C=CC21O3)c1ccc(OC)cc1 (centres undefined)	0.414 and -0.783
C=C[C@H](C)[C@@H](O)c1ccc(OCCO)cc1	0.235 and -0.066
C=CCN(C(=O)C(c1cccs1)N(CCOCCO)C(=O)/C=C\C(=O)O)C(C)(C)C (centres undefined)	1.01 and 1.61
COC(=O)C1=C(C)N(Cc2ccccc2)[C@]23O[C@](C(=O)OC)(C(=O)N2[C@@H]1c1ccccc1)[C@@H](c1ccccc1)[C@@H]3C(=O)c1ccccc1	0.668 and 0.418
C=CCN(CCCC)C(=O)C1N(C(C)(C)CO)C(=O)C2C(C(=O)O)C3C=CC21O3 (centres undefined)	-0.77 and -0.624
Cc1ccc(S(=O)(=O)N[C@H]2COC(=O)[C@@H](C)COC(=O)[C@H](C)NC(=O)CC=C[C@H]2C)cc1	0.437
